Laboratory results as given in PubChem BioAssay (NCATS).
Results filed as inconclusive are left out. Entries that show only a call come without a potency. Activity calls are given as the source filed them. The call rests on the fitted dose curve; in most records, active means well fitted inhibition curve with a large enough effect; inconclusive means small, poorly fitted or top-dose-only effect; inactive means no such curve, though single readings can be large or run the other way.

Assay: P-glycoprotein substrates identified in KB-3-1 adenocarcinoma cell line, qHTS therapeutic library screen (AID 1346986); further: nearly all actives have a fitted effect of over 60% in size;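 further: potency is for cytotoxicity meaning loss of cell viability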
Details: KB-3-1 parental cells viability, CellTiter-Glo, 72 h; series mostly up to 44.5 µM
Protocol: The ATP-binding cassette transporters P-glycoprotein (P-gp) is known to limit brain penetration of many chemotherapy drugs. […] We used the CellTiter-Glo viability assay to test library compounds against the parental KB-3-1 human cervical adenocarcinoma cell line and the colchicine-selected sub-line KB-8-5-11 that over-expresses P-gp. KB-8-5-11 cells were also tested in the presence of a P-gp inhibitor (tariquidar) to assess reversability of transporter-mediated resistance. Of the tested compounds, a total of 90 P-gp substrates were identified including 55 newly identified P-gp substrates. Substrates were confirmed using an orthogonal killing assay against HEK-293 cells transfected with P-gp. As exemplars, we confirmed that AT7159 (cyclin-dependent kinase inhibitor); AT9283, (Janus kinase 2/3 inhibitor); ispinesib (kinesin spindle protein inhibitor); gedatolisib (PKI-587, phosphoinositide 3-kinase/mammalian target of rampamycin inhibitor); GSK-690693 (AKT inhibitor); and KW-2478 (heat shock protein 90 inhibitor) were substrates , and direct ATPase stimulation was assessed. ABCG2 was also found to confer high levels of resistance to AT9283, GSK-690693 and gedatolisib, while ispinesib, AT7519 and KW-2478 were weaker substrates.
The HeLa derivative cell line, KB-3-1, and its colchicine-selected, P-gp-overexpressing subline, KB-8-5-11 were maintained in DMEM with 10% FCS and Pen/Strep with glutamine at 37 degree C in 5% CO2. For KB-8-5-11 cells, colchicine was added to the medium at a concentration of 100 ng/mL. HEK-293 cells transfected with empty vector (pcDNA) or vector containing human ABCB1 (MDR-19) or ABCG2 (R-5) have been described previously (Robey, Lin, Qiu, Chan & Bates, 2011) and were maintained in EMEM supplemented with 10% FCS, Pen/Strep and glutamine with 2 mg/ml G418 to select for the expression of the transporter. Cultures were confirmed to be free of mycoplasma infection using the MycoAlert Mycoplasma Detection Kit (Lonza, Walkersville, MD). For the screen, assay medium was identical to culture medium except for KB-8-5-11 where colchicine was excluded from the medium.
All cell lines were plated into 1536-well plates at 500 cells/well in 5 uL media. Compounds were then pinned in dose-response using a 1536-head pin tool (Kalypsis, San Diego, CA) and plates were incubated at 37 degree C in 5% CO2 for an additional 72 h. CellTiter-Glo reagent (Promega) was dispensed into the wells, incubated for 5 min and luminescence was read on a ViewLux instrument (Perkin-Elmer). Cytotoxic compounds were defined as those that yielded a curve class of -1.1, -1.2, -2.1, -2.2, -2.3, or -2.4, a maximum response of >50% and an AC50 of < 10 uM. Cherry-picked hits from screening analysis were tested with both the KB pair of cell lines, and the pcDNA (empty vector control) and MDR-19 (P-gp overexpressing) pair were tested, in the absence and presence of tariquidar.
Potency means the concentration at half of the fitted maximal effect.

| Structure (SMILES) | Potency |
| --- | --- |
| CCCOc1ccc2nc(NC(=O)OC)[nH]c2c1 | 0.291 µM (active) |
| CCC(C)(Oc1ccc(C2(c3ccc(OC(C)(CC)C(=O)O)cc3)CCCCC2)cc1)C(=O)O (centres undefined) | inactive |
| CC(C)[C@H](N)C(=O)OCCOCn1cnc2c(=O)[nH]c(N)nc21 | inactive |
| O=c1ccc2ccc(O)c(O)c2o1 | inactive |
| COc1cc(Nc2c(C#N)cnc3cc(OCCCN4CCN(C)CC4)c(OC)cc23)c(Cl)cc1Cl | 18.4 µM (active) |
| CCCc1cc(=O)[nH]c(=S)[nH]1 | inactive |
| Cc1cc2cc3c(C)cc(=O)oc3c(C)c2o1 | inactive |
| Cc1nccn1CC1CCc2c(c3ccccc3n2C)C1=O (centres undefined) | inactive |
| CN(c1nccc(=O)[nH]1)C1CCN(c2nc3ccccc3n2Cc2ccc(F)cc2)CC1 | inactive |
| CC(C)c1ccc2oc3nc(N)c(C(=O)O)cc3c(=O)c2c1 | inactive |
| Oc1ccc(OCc2ccccc2)cc1 | inactive |
| Cc1cc(Cl)ccc1OCCCC(=O)NO | inactive |
| c1cnc2cc3c(cc2n1)C1CNCC3C1 | inactive |
| C[C@H](Cn1cnc2c(N)ncnc21)OCP(=O)(O)O | inactive |
| Oc1ccc2ccccc2c1SSc1c(O)ccc2ccccc12 | inactive |
| CCOC(=O)C(C)Oc1cccc2c(=O)n(CC(=O)Nc3ccc4c(c3)OCCO4)ccc12 (centres undefined) | inactive |
| Oc1ccc(-c2nc(-c3ccc(F)cc3)c(-c3ccncc3)[nH]2)cc1 | inactive |

| Structure (SMILES) | Potency |
| --- | --- |
| O=C1c2c(O)cc(O)cc2OC(c2ccc(O)c(O)c2)C1O (centres undefined) | inactive |
| O=C(CCc1ccc(O)cc1)c1c(O)cc(O)cc1O | inactive |
| N[C@@H](Cc1cc(I)c(Oc2cc(I)c(O)c(I)c2)c(I)c1)C(=O)O | inactive |
| O=C(NCCO[N+](=O)[O-])c1cccnc1 | inactive |
| O=C(NC(Cc1cc(=O)[nH]c2ccccc12)C(=O)O)c1ccc(Cl)cc1 (centres undefined) | inactive |
| CN(C)C(=O)[C@H](O)[C@H](Cc1ccccc1)NC(=O)c1cc2cc(Cl)ccc2[nH]1 | inactive |
| Cc1cc(C2CCCCC2)n(O)c(=O)c1 | 6.51 µM (active) |
| CC1=C(C(=O)O)N2C(=O)[C@@H](NC(=O)[C@H](N)C3=CCC=CC3)[C@H]2SC1 | inactive |
| Cc1cc2c(s1)Nc1ccccc1N=C2N1CCN(C)CC1 | inactive |
| CCOc1cc(CC(=O)N[C@@H](CC(C)C)c2ccccc2N2CCCCC2)ccc1C(=O)O | inactive |
| COc1cc(C(C)=O)ccc1OCCCN1CCC(c2noc3cc(F)ccc23)CC1 | inactive |
| O=C1NC(=O)C(c2ccccc2[N+](=O)[O-])=C1Nc1ccc(O)c(Cl)c1 | inactive |
| Nc1ncn([C@H]2C[C@H](O)[C@@H](CO)O2)c(=O)n1 | inactive |
| CN(C)CCc1c[nH]c2ccc(Cn3cncn3)cc12 | inactive |
| Nc1ccn([C@@H]2O[C@H](CO)[C@@H](O)C2O)c(=O)n1 (some centres undefined) | inactive |
| CCCCC(CC)COC(=O)C(C#N)=C(c1ccccc1)c1ccccc1 (centres undefined) | inactive |
| COCCCOc1ccnc(CS(=O)c2nc3ccccc3[nH]2)c1C (centres undefined) | inactive |
